The values below come from PubChem BioAssay (EPA / NIEHS).

Assay [1] is described as follows: ATG_NFI_CIS: Attagene CIS-FACTORIAL HepG2 Assay for human Nuclear Factor I (NFI) (AID 2282989). To be noted: HepG2 cis-regulatory reporter, NFI response element transcription; actives raise or lower the signal. Put shortly:
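Reporter transcripts were measured by RT-PCR with fluorescent primer extension and capillary electrophoresis 24 h post-treatment. HepG2 cells carried transiently transfected cis-regulated reporter constructs reporting endogenous factor activity; gain or loss fitted against DMSO baseline.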

Assay [2] addresses Myc proto-oncogene protein (Homo sapiens) (UniProt P01106). Kind of assay: ATG_Myc_CIS: Attagene CIS-FACTORIAL HepG2 Assay for human Myelocytomatosis (Myc) Proto-Oncogene Transcription Factor (AID 2282990). The note with it: HepG2, Attagene cis-reporter transcription factor activity; actives raise or lower the signal. The method in brief:
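After 24 h chemical treatment of HepG2 cells carrying multiplexed cis-regulated reporter constructs, reporter transcripts quantified by RT-PCR and capillary electrophoresis of fluorescent fragments. Gain or loss fitted against DMSO baseline.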

The nature of assay [3]: ATG_NF_kB_CIS: Attagene CIS-FACTORIAL HepG2 Assay for human Nuclear Factor Kappa B (NF-kB) (AID 2282991). To be noted: HepG2 Attagene cis-factorial NF-kB reporter mRNA; actives raise or lower the signal. The method in brief: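 Endpoint from a 52-component multiplexed HepG2 reporter panel: cis-regulated transcription units transiently transfected, 24 h dosing, reporter mRNA quantified by RT-PCR and capillary electrophoresis, scored as increase or decrease against DMSO.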

Assay [4] can be described thus: ATG_NRF2_ARE_CIS: Attagene CIS-FACTORIAL HepG2 Assay for human Nuclear Factor Erythroid 2 Related Factor 2 (NFR2) response to Antioxidant Response Elements (ARE) (AID 2282992). To be noted: HepG2 Attagene ARE/NRF2 reporter, transcription factor activity; actives raise or lower the signal. The method in brief: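 Endogenous transcription factor activity read out as reporter transcript levels (RT-PCR plus capillary electrophoresis, fluorescence) in transiently transfected HepG2 cells. Measured at 24 h after dosing; gain or loss of signal fitted versus DMSO.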

Assay [5] in a line: ATG_Oct_MLP_CIS: Attagene CIS-FACTORIAL HepG2 Assay for human Octamer-Binding Transcription Factor (Oct) (AID 2282993). The note with it: HepG2 Attagene cis-factorial Oct reporter, mRNA; actives raise or lower the signal. The method in brief: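 Readout is reporter transcript level from RT-PCR with fluorescent primer extension and capillary electrophoresis, fitted in both directions against DMSO. Transfected HepG2 reporter units report endogenous factor activity after 24 h dosing.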

The target of assay [6] is Cellular tumor antigen p53 (Homo sapiens) (UniProt P04637). Kind of assay: ATG_p53_CIS: Attagene CIS-FACTORIAL HepG2 Assay for human p53 Transcription Factor (AID 2282994). The note with it: HepG2 p53 cis-element reporter, Attagene mRNA; actives raise or lower the signal. The method in brief:
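Endogenous p53 activity read in transiently transfected HepG2 from a cis-element-driven reporter transcript after 24 h exposure. RNA reverse-transcribed, PCR-amplified, fluorescently labelled and sized by capillary electrophoresis; gain or loss fitted against DMSO baseline.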

Assay [7] has as its target human Peroxisome Proliferator-activated Receptor alpha (PPARa), PPARA (gene 5465) (UniProt Q07869). Kind of assay: ATG_PPARa_TRANS: Attagene TRANS-FACTORIAL HepG2 Assay for human Peroxisome Proliferator-activated Receptor alpha (PPARa) (AID 2283001; active = hit-call score of the fitted dose curve at least 0.9, where 1 is the maximum). Put shortly:
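Reporter transcripts quantified by RT-PCR plus capillary electrophoresis after 24 h treatment, fitted upward relative to DMSO. Cells: human HepG2 transiently carrying multiple GAL4-UAS reporter units driven by NR-Gal4 chimeras.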

Assay [8] concerns the target human Peroxisome Proliferator-activated Receptor delta (PPARd), PPARD (gene 5467) (UniProt Q03181). Briefly: ATG_PPARd_TRANS: Attagene TRANS-FACTORIAL HepG2 Assay for human Peroxisome Proliferator-activated Receptor delta (PPARd) (AID 2283002; active = hit-call score of the fitted dose curve at least 0.9, where 1 is the maximum). Put shortly:
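Read-out is induced reporter mRNA, quantified by RT-PCR with fluorescent labelling and capillary electrophoresis after 24 h dosing. Cells are HepG2 transiently carrying multiple GAL4-UAS reporter units driven by exogenous NR-GAL4 chimeras; DMSO serves as baseline.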

Assay [9] has as its target Peroxisome proliferator-activated receptor gamma (Homo sapiens) (UniProt P37231). Briefly: ATG_PPARg_TRANS: Attagene TRANS-FACTORIAL HepG2 Assay for human Peroxisome Proliferator-activated Receptor-gamma (PPARg) (AID 2283007; active = hit-call score of the fitted dose curve at least 0.9, where 1 is the maximum). Put shortly: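 Endpoint reflects upward reporter mRNA change versus DMSO controls. Setup: transiently transfected HepG2, GAL4-UAS reporters driven by chimeric NR-Gal4, 24 h incubation, RT-PCR with capillary electrophoresis read-out.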

Assay [10] deals with Nuclear receptor subfamily 1 group I member 2 (Homo sapiens) (UniProt O75469). Kind of assay: ATG_PXR_TRANS: Attagene TRANS-FACTORIAL HepG2 Assay for human Pregnane X Receptor (PXR) (AID 2283008; active = hit-call score of the fitted dose curve at least 0.9, where 1 is the maximum). The method in brief:
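Transactivation by exogenous PXR–GAL4 fusion measured as reporter transcript induction after 24 h compound treatment of transfected human HepG2 cells. Read-out via RT-PCR and capillary electrophoresis of labelled fragments, fitted upward relative to DMSO.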

The nature of assay [11]: BSK_3C_uPAR: BioMAP Diversity Plus: 3C Assay for Urokinase-type plasminogen activator receptor (uPAR) Biomarker Activity (AID 2282998). The note with it: BioMAP 3C HUVEC, uPAR biomarker ELISA; actives raise or lower the signal. Put shortly: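 Cell-surface uPAR on HUVEC (3C system) read by ELISA at 24 h post-treatment, with DMSO as baseline and fitting in both directions. Parallel cultures stained with SRB to flag overt cytotoxicity.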
For orientation: ELISA stands for enzyme-linked immunosorbent assay.

Assay [12] is described as follows: BSK_3C_VCAM1: BioMAP Diversity Plus: 3C Assay for Vascular cell adhesion molecule 1 (VCAM1) Biomarker Activity (AID 2282999). To be noted: BioMAP 3C HUVEC, VCAM1 ELISA, cytokine-stimulated; actives raise or lower the signal. The method in brief: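 Activity fitted in both directions relative to DMSO, with ELISA measurement of the surface marker on primary HUVEC (3C) at 24 h post-treatment; parallel SRB staining (0.1% SRB, TCA-fixed, 560 nm) flagged overt cytotoxicity.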

Assay [13] in a line: BSK_4H_Eotaxin3: BioMAP Diversity Plus: 4H Assay for Eotaxin 3 Biomarker Activity (AID 2283000).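 For outcome: CCL26 protein level quantified by ELISA in parallel with SRB cytotoxicity check.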 To be noted: primary human endothelial cells (HUVEC); actives raise or lower the signal. Put shortly: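 Eotaxin-3 (CCL26) levels were measured by ELISA in HUVEC primary cultures 24 h post-dosing. Gain or loss of signal was fitted in both directions, with DMSO serving as baseline and negative control.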

Read-out in assay [14]: Intercellular Adhesion Molecule 1 (ICAM1), ICAM1 (gene 3383)
Kind of assay: BSK_3C_ICAM1: BioMAP Diversity Plus: 3C Assay for Intercellular Adhesion Molecule 1 (ICAM1) Biomarker Activity (AID 2283003). To be noted: primary human endothelial cells (HUVEC); actives raise or lower the signal. The method in brief:
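Chemicals are dosed onto primary human umbilical vein endothelium (3C system). After 24 h, ICAM-1 is measured by ELISA, and responses are fitted bidirectionally relative to DMSO.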

The target in assay [15] is human Retinoic Acid Receptor gamma (RARg), RARG (gene 5916) (UniProt P13631). Kind of assay: ATG_RARg_TRANS: Attagene TRANS-FACTORIAL HepG2 Assay for human Retinoic Acid Receptor gamma (RARg) (AID 2283009; active = hit-call score of the fitted dose curve at least 0.9, where 1 is the maximum). The method in brief: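 TRANS format measured activity of exogenous NR-GAL4 fusion (RARg) in transfected HepG2 liver cells after 24 h dosing. Induced reporter RNA was detected by RT-PCR/capillary electrophoresis fluorescence, analysed in the positive direction against DMSO.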
Sequence of human Retinoic Acid Receptor gamma (RARg), RARG (gene 5916) (P13631 whole entry, looked up, the tested form may be a part): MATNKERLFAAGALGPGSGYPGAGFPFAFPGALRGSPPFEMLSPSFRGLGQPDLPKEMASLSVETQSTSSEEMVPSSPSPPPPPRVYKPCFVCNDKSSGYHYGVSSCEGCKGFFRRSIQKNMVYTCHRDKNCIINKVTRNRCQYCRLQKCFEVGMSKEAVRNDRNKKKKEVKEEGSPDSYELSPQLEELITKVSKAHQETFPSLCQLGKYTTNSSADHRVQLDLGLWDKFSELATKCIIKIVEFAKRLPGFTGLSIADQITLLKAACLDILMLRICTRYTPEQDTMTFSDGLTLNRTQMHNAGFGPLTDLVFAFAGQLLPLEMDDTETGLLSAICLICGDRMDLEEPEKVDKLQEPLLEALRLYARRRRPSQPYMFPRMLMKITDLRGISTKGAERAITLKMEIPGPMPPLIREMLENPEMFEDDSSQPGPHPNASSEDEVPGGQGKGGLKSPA

In assay [16] the target is human RAR-related Orphan Receptor beta (RORb), RORB (gene 6096) (UniProt Q92753). Briefly: ATG_RORb_TRANS: Attagene TRANS-FACTORIAL HepG2 Assay for human RAR-related Orphan Receptor beta (RORb) (AID 2283010; active = hit-call score of the fitted dose curve at least 0.9, where 1 is the maximum). Put shortly: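 Transfect HepG2 with multiple GAL4-UAS reporter transcription units; dose chemicals for 24 h; isolate RNA, reverse-transcribe and PCR-amplify reporter sequences; label, digest and resolve fragments by capillary electrophoresis; fit increases relative to DMSO.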
Sequence of human RAR-related Orphan Receptor beta (RORb), RORB (gene 6096) (Q92753 whole entry, looked up, the tested form may be a part): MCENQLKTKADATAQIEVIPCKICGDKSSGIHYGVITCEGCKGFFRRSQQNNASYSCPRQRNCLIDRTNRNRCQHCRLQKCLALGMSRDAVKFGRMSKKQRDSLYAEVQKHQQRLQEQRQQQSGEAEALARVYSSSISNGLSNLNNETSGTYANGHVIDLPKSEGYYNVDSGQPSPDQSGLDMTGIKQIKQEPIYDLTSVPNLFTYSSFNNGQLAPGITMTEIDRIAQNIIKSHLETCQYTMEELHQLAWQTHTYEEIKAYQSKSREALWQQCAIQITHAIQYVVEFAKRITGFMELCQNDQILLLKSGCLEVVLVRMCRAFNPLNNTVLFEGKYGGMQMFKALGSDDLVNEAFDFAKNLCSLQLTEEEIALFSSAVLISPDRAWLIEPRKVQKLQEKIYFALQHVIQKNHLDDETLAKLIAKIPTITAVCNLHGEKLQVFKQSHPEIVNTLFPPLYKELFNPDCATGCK

Assay [17] concerns the target human RAR-related Orphan Receptor gamma (RORg), RORC (gene 6097) (UniProt P51449). Kind of assay: ATG_RORg_TRANS: Attagene TRANS-FACTORIAL HepG2 Assay for human RAR-related Orphan Receptor gamma (RORg) (AID 2283011; active = hit-call score of the fitted dose curve at least 0.9, where 1 is the maximum). Put shortly:
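HepG2 cells transiently transfected with GAL4-UAS reporter units and chimeric RORg-Gal4 construct; after 24 h chemical exposure, reporter mRNA measured by RT-PCR with fluorescent capillary electrophoresis, gain of signal fitted against DMSO.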

Structures are written as SMILES. Results filed as inconclusive are left out. Calls of active or inactive are those of the source. Rule for the calls, unless noted: active = hit-call score of the fitted dose curve at least 0.9, where 1 is the maximum; inactive = score below 0.9.

Sequence of Peroxisome proliferator-activated receptor gamma (Homo sapiens) (P37231 whole entry, looked up, the tested form may be a part): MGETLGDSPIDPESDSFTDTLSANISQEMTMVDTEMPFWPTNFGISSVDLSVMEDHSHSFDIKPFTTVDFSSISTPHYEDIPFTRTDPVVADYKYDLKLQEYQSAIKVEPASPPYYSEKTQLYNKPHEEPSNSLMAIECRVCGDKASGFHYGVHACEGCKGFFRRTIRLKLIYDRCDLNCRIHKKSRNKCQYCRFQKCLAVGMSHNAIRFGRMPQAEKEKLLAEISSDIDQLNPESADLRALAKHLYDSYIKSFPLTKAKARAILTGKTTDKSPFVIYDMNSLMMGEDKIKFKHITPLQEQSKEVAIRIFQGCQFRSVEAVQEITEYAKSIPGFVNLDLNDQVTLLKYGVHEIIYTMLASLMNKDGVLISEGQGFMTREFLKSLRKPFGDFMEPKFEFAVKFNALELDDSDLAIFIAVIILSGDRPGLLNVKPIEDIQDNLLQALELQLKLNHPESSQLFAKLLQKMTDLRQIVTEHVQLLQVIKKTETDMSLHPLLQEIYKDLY
Sequence of human Peroxisome Proliferator-activated Receptor alpha (PPARa), PPARA (gene 5465) (Q07869 whole entry, looked up, the tested form may be a part): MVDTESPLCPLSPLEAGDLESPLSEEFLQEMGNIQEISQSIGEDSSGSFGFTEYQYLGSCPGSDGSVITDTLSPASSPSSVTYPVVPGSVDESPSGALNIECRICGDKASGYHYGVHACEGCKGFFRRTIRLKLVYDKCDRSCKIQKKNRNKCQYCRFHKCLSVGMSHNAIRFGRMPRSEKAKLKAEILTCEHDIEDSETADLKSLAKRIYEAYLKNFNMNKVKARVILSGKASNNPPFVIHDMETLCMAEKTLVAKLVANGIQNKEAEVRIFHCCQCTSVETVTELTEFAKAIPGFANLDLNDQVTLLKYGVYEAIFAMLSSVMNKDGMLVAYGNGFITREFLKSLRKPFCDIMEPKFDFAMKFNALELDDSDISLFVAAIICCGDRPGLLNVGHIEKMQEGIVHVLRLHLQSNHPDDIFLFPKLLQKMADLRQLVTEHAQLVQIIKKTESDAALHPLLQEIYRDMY
Sequence of human Peroxisome Proliferator-activated Receptor delta (PPARd), PPARD (gene 5467) (Q03181 whole entry, looked up, the tested form may be a part): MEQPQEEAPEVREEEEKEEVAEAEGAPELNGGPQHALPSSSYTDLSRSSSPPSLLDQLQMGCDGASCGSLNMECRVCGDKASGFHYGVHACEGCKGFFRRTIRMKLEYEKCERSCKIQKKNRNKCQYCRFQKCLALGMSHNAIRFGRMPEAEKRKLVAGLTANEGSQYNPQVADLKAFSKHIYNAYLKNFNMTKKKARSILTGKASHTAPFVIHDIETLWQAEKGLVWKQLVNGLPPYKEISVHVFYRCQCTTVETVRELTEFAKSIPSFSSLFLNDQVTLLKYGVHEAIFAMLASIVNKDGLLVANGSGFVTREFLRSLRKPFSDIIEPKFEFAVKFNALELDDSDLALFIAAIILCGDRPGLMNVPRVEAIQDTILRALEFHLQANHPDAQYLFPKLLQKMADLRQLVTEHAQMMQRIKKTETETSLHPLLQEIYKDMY
Sequence of Nuclear receptor subfamily 1 group I member 2 (Homo sapiens) (O75469 whole entry, looked up, the tested form may be a part): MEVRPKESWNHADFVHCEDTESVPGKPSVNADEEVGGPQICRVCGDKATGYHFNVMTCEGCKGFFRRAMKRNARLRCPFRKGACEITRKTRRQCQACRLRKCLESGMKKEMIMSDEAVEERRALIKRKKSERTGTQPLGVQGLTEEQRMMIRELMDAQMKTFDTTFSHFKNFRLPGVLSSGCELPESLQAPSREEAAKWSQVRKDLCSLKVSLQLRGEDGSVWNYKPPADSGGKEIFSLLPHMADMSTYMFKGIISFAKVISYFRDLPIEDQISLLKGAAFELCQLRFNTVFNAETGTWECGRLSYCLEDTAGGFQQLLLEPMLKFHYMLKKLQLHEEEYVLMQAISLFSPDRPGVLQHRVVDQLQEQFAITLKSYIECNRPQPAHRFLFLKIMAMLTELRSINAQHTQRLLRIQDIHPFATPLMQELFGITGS
Sequence of Myc proto-oncogene protein (Homo sapiens) (P01106 whole entry, looked up, the tested form may be a part): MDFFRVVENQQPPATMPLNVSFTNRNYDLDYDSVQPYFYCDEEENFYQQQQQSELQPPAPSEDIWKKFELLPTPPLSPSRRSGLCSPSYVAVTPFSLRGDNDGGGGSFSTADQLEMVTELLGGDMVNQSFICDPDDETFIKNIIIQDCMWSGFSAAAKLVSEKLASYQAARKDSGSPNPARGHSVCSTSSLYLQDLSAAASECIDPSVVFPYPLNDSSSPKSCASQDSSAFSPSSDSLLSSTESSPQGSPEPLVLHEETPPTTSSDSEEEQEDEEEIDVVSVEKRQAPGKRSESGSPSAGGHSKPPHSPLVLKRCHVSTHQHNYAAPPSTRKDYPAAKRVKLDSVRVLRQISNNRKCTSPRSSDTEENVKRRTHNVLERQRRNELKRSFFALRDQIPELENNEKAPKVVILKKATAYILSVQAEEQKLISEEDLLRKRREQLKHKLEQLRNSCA
Sequence of Cellular tumor antigen p53 (Homo sapiens) (P04637 whole entry, looked up): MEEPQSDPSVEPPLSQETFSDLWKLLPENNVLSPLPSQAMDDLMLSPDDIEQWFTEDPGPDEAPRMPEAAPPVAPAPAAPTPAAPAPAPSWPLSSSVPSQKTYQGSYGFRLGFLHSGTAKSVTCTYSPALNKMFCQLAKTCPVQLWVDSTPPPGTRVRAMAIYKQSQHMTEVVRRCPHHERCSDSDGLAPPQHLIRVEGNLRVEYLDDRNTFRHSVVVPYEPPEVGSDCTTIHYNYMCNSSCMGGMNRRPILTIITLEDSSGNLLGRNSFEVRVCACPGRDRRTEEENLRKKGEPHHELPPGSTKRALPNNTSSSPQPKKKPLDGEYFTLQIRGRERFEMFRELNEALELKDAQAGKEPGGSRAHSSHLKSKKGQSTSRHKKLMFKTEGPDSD
Sequence of human RAR-related Orphan Receptor gamma (RORg), RORC (gene 6097) (P51449 whole entry, looked up, the tested form may be a part): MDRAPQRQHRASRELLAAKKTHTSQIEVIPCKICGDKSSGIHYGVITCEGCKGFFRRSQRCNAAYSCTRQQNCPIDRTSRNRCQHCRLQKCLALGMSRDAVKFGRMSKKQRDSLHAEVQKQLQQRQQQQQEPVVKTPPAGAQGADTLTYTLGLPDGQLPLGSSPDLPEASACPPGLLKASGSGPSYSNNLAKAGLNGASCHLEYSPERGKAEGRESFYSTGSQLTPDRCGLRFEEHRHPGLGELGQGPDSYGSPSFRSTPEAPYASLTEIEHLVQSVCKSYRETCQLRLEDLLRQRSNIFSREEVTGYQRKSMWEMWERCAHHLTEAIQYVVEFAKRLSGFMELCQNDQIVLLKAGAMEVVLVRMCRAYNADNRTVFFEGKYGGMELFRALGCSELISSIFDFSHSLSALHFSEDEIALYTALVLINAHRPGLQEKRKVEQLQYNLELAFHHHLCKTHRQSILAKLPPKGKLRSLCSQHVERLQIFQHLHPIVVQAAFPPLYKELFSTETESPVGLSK

A word on the AC50: it is the midpoint of the concentration-response curve, whichever way the signal moves. On to `Cc1ccc(C(=O)c2cc(O)c(O)c([N+](=O)[O-])c2)cc1`, for which the outcome in assay [1], in assay [2], in assay [3], in assay [4], in [5] and in assay [6] was inactive. Besides, the result in assay [7], in assay [8] and in assay [10] was inactive. Moreover, in [9], the AC50 was 17.5 µM (active).

As to `CC(C)c1cccc(O)c1`, the result in assay [1], in [2], in assay [3], in assay [4], in assay [5] and in assay [6] was inactive. Further, the compound was classed as inactive in assay [7], in [8] and in assay [9].

On to `Clc1cccc(Cl)n1`, for which the result in [1], in [2], in [3], in assay [4], in [5] and in assay [6] was inactive. In addition, the compound was called inactive in assay [7], in assay [8], in assay [9] and in [10].

Regarding `CNC[C@H](O)c1cccc(O)c1`, the result in [1], in [2], in [3], in assay [4], in assay [5] and in assay [6] was inactive. Besides, the outcome in assay [11], in assay [12], in [13], in assay [14], in assay [10] and in assay [15] was inactive. Besides, the compound was classed as inactive in assay [16].

With `CC[C@]12CCCN3CCc4c(n(c5ccccc45)[C@@](O)(C(=O)OC)C1)[C@@H]32`, the compound was called inactive in assay [1], in [2], in assay [4] and in assay [5]. Also, the AC50 in [3] is 170 µM (active); in assay [6], 164 µM (active).

With `CC(C)(C)c1n[nH]c(=S)n(N)c1=O`, the outcome in [1], in assay [2], in assay [3], in assay [4], in assay [5] and in assay [6] was inactive. In addition, the outcome in assay [7] was inactive.

For `c1ccc2c(c1)c1cccc3ccc4cccc2c4c31`, the call in assay [1], in [2], in assay [3], in [4], in [5] and in assay [6] was inactive. For the same compound, the outcome in assay [11], in assay [12], in [13], in assay [7], in assay [8] and in [14] was inactive. In addition, the call in assay [10], in assay [16] and in assay [17] was inactive.

For the compound `CNCCCC12CCC(c3ccccc31)c1ccccc12`, the AC50 in [1] was 11.1 µM (active); in assay [5], 15.4 µM (active); in [6], 16 µM (active). Besides, the result in assay [2], in assay [3], in assay [4], in assay [7], in assay [8] and in assay [9] was inactive. Moreover, the result in [10] was inactive.

In the case of `CCCCC/C=C/C=C/C=O`, the result in assay [1], in assay [2], in assay [3], in [5], in assay [6] and in assay [8] was inactive. Also, the compound was called inactive in [10] and in assay [16]. In addition, the AC50 in [4] is 40.6 µM (active); in [11], 31.5 µM (active); in assay [12], 29.3 µM (active); in assay [13] it was 29.9 µM (active); in [14], 32.8 µM (active); in assay [9], 9.8 µM (active).

Consider `NC(=O)NC1NC(=O)NC1=O` (configuration not stated), for which the result in [1], in assay [2], in assay [3], in assay [4], in assay [5] and in [6] was inactive. Moreover, the result in assay [7] and in assay [10] was inactive.
